Records with an inconclusive call do not appear. Entries that show only a call come without a potency. Some compounds were tested as several samples or in several runs, with calls that do not always agree. The source made the active and inactive calls. Unless noted, the call rests on the fitted dose curve; in most records, active means well fitted curve in the direction sought with a large enough effect in the repeat runs; inconclusive means weak or mixed curves; inactive means no such curve, though single readings can be large; an effect the other way counts as inactive or inconclusive. Positions of bridges follow the written chain, without caps; N, C: chain ends. Non-standard residues stand in square brackets, D forms with d. Residues, ends and D or L forms follow the SMILES beside them. *: point of attachment. X2 = CC[C@H](C)CCCCC(=O)*; Dab = NCC[C@H](N)C(=O)O
What was measured:
[1] = qHTS assay for small molecules that induce genotoxicity in human embryonic kidney cells expressing luciferase-tagged ATAD5 (AID 651632); further: nearly all actives have a fitted effect of over 15% in size
Summary of the method: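 Genotoxicity read-out via ATAD5-luciferase: HEK293T cells, 16 hr compound incubation at 37C, Amplite detection.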

[2] = qHTS assay for small molecule agonists of the p53 signaling pathway - cell viability (AID 651633; calls by dose curve; further: nearly all actives have a fitted effect of over 30% in size; further: potency means the concentration at half of the fitted maximal effect)
Summary of the method: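 p53RE-bla cells were treated with compound for 16 hours at 37 C. Cytotoxicity was then measured as CellTiter-Glo luminescence after 30 min at room temperature.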

[3] = qHTS assay for small molecules that induce genotoxicity in human embryonic kidney cells expressing luciferase-tagged ATAD5 - cell viability (AID 651634; calls by dose curve; further: nearly all actives have a fitted effect of over 25% in size; further: potency means the concentration at half of the fitted maximal effect)
Summary of the method: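 Live-cell protease activity (CellTiter-Fluor, fluorescence) indicates viability. HEK293T cells with luciferase-tagged ATAD5; 15.5 hr compound treatment at 37C.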

[4] = qHTS assay for small molecule disruptors of the mitochondrial membrane potential - cell viability (AID 720634; calls by dose curve;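 further: human HepG2 liver cancer cells; series mostly up to about 83 µM; nearly all actives have a fitted effect of over 20% in size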)
Summary of the method: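 Human hepatoma HepG2 cells were treated for 1 hr with test chemicals, then given m-MPI dye and CellTiter-Glo. Cell viability reflects luminescence proportional to cellular ATP.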

[5] = qHTS assay for small molecule disruptors of the mitochondrial membrane potential (AID 720635); further: potency means the concentration at half of the fitted maximal effect
Summary of the method: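 HepG2 cells exposed to compound 1 hr at 37C, then Mito-MPS dye 30 min. Ratio read of aggregate (540/590 nm) versus monomer (490/535 nm) fluorescence.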

[6] = qHTS assay to test for compound auto fluorescence at 590 nm (red) in HepG2 cells (AID 720674)
Summary of the method: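 HepG2 cells, 2,000 per well in MEM with 10% FBS, attached overnight at 37 C, then got 23 nL compound or DMSO. After 1 hr at 37 C, 5% CO2, red fluorescence was read at 540/590 nm against Rose Bengal sodium as reference.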

[7] = qHTS assay to test for compound auto fluorescence at 535 nm (green) in HepG2 cells (AID 720675)
[8] = qHTS assay to test for compound auto fluorescence at 460 nm (blue) in HEK293 cells (AID 720678)
Summary of the method: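 Blue-channel (Ex/Em 405/460 nm) intensity measured in HEK293 cultures after overnight compound exposure at 37C; signal expressed relative to triamterene. Cells plated 2,000 per well in 10% dialyzed FBS medium and allowed 4-5 hr to attach.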

[9] = qHTS assay to test for compound auto fluorescence at 590 nm (red) in HEK293 cells (AID 720679)
Summary of the method: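 Red-channel autofluorescence (Ex/Em 540/590 nm; Rose Bengal sodium reference) was measured after overnight 37C, 5% CO2 exposure of attached HEK293 cells, 2,000 per well in medium with 10% dialyzed FBS.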

[10] = qHTS assay for small molecule agonists of the p53 signaling pathway (AID 651631; calls by dose curve; further: nearly all actives have a fitted effect of over 15% in size; further: potency means the concentration at half of the fitted maximal effect)
Summary of the method: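 Read-out is beta-lactamase FRET fluorescence measured 2 h after substrate addition at room temperature, in HCT-116 cells with a p53 response element-driven reporter exposed to compounds for 16 h at 37 °C.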

Row | SMILES | Potency [1] | Potency [2] | Potency [3] | Potency [4] | Potency [5] | Potency [6] | Potency [7] | Potency [8] | Potency [9] | Potency [10]
1 | CCCC(=O)Nc1c(I)cc(I)c(CC(CC)C(=O)O)c1I (stereo not drawn) | inactive | inactive | inactive | inactive | inactive | inactive | inactive | inactive | inactive | 
2 | OC(CN1CCCCC1)c1cc(-c2ccccc2)on1 (stereo not drawn) |  | inactive | inactive |  | inactive | inactive | inactive | inactive | inactive | inactive
3 | CC(C)C(=O)OCC(=O)[C@@]12O[C@H](C3CCCCC3)O[C@@H]1C[C@H]1[C@@H]3CCC4=CC(=O)C=C[C@]4(C)[C@H]3[C@@H](O)C[C@@]12C | inactive | inactive | inactive | inactive | 7.84 µM (active) | inactive | inactive | inactive | inactive | 
4 | CO[C@@H]1[C@@H](O[C@@H]2O[C@H](C)[C@@H](O[C@H]3C[C@@](C)(O)[C@@H](OC(=O)CC(C)C)[C@H](C)O3)[C@H](N(C)C)[C@H]2O)[C@@H](CC=O)C[C@@H](C)[C@@H](O)/C=C/C=C/C[C@@H](C)OC(=O)C[C@H]1O |  | inactive | inactive |  | inactive | inactive | inactive | inactive | inactive | inactive
5 | CN1CCN2c3ncccc3Cc3ccccc3C2C1 (stereo not drawn) | inactive | inactive | inactive | inactive | inactive | inactive | inactive | inactive |  | 
6 | CN(C(=O)CO)c1c(I)c(C(=O)NCC(O)CO)c(I)c(C(=O)NCC(O)CO)c1I (stereo not drawn) |  | inactive |  | inactive | inactive | inactive | inactive | inactive | inactive | inactive
7 | CC1CCC(NC(=O)N(CCCl)N=O)CC1 (stereo not drawn) |  | inactive |  | inactive | inactive | inactive |  | inactive | inactive | inactive
8 | CCCCCCCCCCCCCCCCSCC(COC)COP(=O)([O-])OCC[N+](C)(C)C (stereo not drawn) |  | inactive |  | inactive |  | inactive | inactive | inactive | inactive | inactive
9 | CCCCCCCCCCCCCCCC(=O)OCC(COC(=O)CCCCCCCCCCCCCCC)OC(=O)CCCCCCCCCCCCCCC | inactive | inactive | inactive | inactive | inactive | inactive | inactive | inactive | inactive | 
10 | CC(=O)O[C@H]1C(=O)[C@@]2(C)[C@H]([C@H](OC(=O)c3ccccc3)[C@]3(O)C[C@H](OC(=O)[C@H](O)[C@@H](NC(=O)c4ccccc4)c4ccccc4)C(C)=C1C3(C)C)[C@]1(OC(C)=O)CO[C@@H]1C[C@@H]2O | inactive | inactive | 0.0188 µM (active) | inactive | 0.944 µM (active) | inactive | inactive | inactive | inactive | 
11 | CN[C@@H]1[C@H](O[C@H]2[C@H](O[C@H]3[C@H](O)[C@@H](O)[C@H](N=C(N)N)[C@@H](O)[C@@H]3N=C(N)N)O[C@@H](C)[C@]2(O)C=O)O[C@@H](CO)[C@H](O)[C@H]1O | inactive | inactive | inactive | inactive | inactive | inactive | inactive | inactive |  | 
12 | CC[C@H](C)CCCCC(=O)N[C@@H](CCN)C(=O)N[C@H](C(=O)N[C@@H](CCN)C(=O)N[C@H]1CCNC(=O)[C@H]([C@@H](C)O)NC(=O)[C@H](CCN)NC(=O)[C@H](CCN)NC(=O)[C@H](CC(C)C)NC(=O)[C@@H](CC(C)C)NC(=O)[C@H](CCN)NC1=O)[C@@H](C)O (X2-[Dab]T[Dab][Dab][Dab][dL]L[Dab][Dab]T; lactam 4-C) | inactive | inactive | inactive | inactive | inactive | inactive | inactive | inactive | inactive | 
13 | C=C1CC[C@H](O)CC1=C/C=C1\CCC[C@]2(C)[C@@H]([C@H](C)CCCC(C)(C)O)CC[C@@H]12 | inactive | 11.9 µM (active) | 13.3 µM (active) | inactive | 5.31 µM (active) | inactive | inactive | inactive | inactive | 
14 | CNC(=O)[C@H](Cc1c[nH]c2ccccc12)NC(=O)[C@@H](CC(=O)NO)CC(C)C |  | inactive | inactive |  | inactive | inactive | inactive | inactive | inactive | inactive
15 | CN1c2cc(O)c(N=NC(N)=O)cc2CC1S(=O)(=O)O (stereo not drawn) |  | inactive |  | inactive |  | inactive | inactive | inactive | inactive | inactive
16 | CC[C@@H](C(=O)O)[C@@H]1O[C@@H]([C@@H](C)[C@H](O)[C@H](C)C(=O)[C@H](CC)[C@H]2O[C@]3(C=C[C@@H](O)[C@]4(CC[C@@](C)([C@H]5CC[C@](O)(CC)[C@H](C)O5)O4)O3)[C@H](C)C[C@@H]2C)[C@@H](C)C[C@@H]1C |  | inactive | 1.88 µM (active) | inactive |  | inactive | inactive | inactive | inactive | 3.76 µM (active)
17 | COC(=O)[C@H]1[C@H]2C[C@@H]3c4[nH]c5ccccc5c4CCN3C[C@H]2C[C@@H](OC(=O)c2cc(OC)c(OC)c(OC)c2)[C@@H]1OC | inactive | 5.31 µM (active) and inactive | inactive | inactive | 3.35 µM (active) | inactive | inactive | inactive |  | 

Row | SMILES | Potency [1] | Potency [2] | Potency [3] | Potency [4] | Potency [5] | Potency [6] | Potency [7] | Potency [8] | Potency [9] | Potency [10]
18 | CC1=C(/C=C/C(C)=C/C=C/C(C)=C/C=C/C=C(C)/C=C/C=C(C)/C=C/C2=C(C)C[C@@H](O)CC2(C)C)C(C)(C)C[C@H](O)C1 |  |  |  |  |  | inactive | inactive | inactive | inactive | 29.8 µM (active)
19 | Nc1ncnc(Nc2ccc(Cl)cc2)n1 |  | inactive | inactive |  |  | inactive | inactive | inactive | inactive | inactive
20 | COc1ccc(CNCC(O)COc2ccc3[nH]c(=O)ccc3c2)cc1OC (stereo not drawn) |  | inactive |  | inactive | inactive | inactive | inactive | inactive | inactive | inactive
21 | CC1(C)N=C(N)N=C(N)N1c1ccc(Cl)cc1 | inactive | 5.96 µM (active) | inactive | inactive | inactive | inactive | inactive | inactive | inactive | 
22 | NC(Cc1ccccc1)C(=O)O (stereo not drawn) |  | inactive | inactive |  | inactive | inactive | inactive | inactive | inactive | inactive
23 | CC(=O)Oc1c(C)cc(OCC(O)CNC(C)C)c(C)c1C (stereo not drawn) |  |  | inactive | inactive | inactive | inactive | inactive | inactive | inactive | inactive
24 | O=C(O)[C@@H](O)[C@H](O)[C@H](O)[C@@H](O)C(=O)O (tested in a mixture with another compound) | inactive | inactive | inactive | inactive | inactive | inactive | inactive | inactive | inactive | 
25 | C[C@H](CCCC(C)(C)O)[C@H]1CC[C@H]2[C@@H]3CC=C4C[C@@H](O)CC[C@]4(C)[C@H]3CC[C@]12C | inactive | inactive | inactive | inactive | inactive | inactive | inactive | inactive |  | 
26 | CCCCCCCCCCCCCCCCCCCCCCO | inactive | inactive | inactive | inactive | inactive | inactive | inactive | inactive | inactive | 
27 | C[C@H](CSC(=O)c1ccccc1)C(=O)N1C[C@@H](Sc2ccccc2)C[C@H]1C(=O)O | inactive | inactive | inactive | inactive | inactive | inactive | inactive | inactive | inactive | 
28 | COc1ccc2cc([C@H](C)CO)ccc2c1 | inactive | inactive | inactive | inactive | inactive | inactive | inactive | inactive | inactive | 
29 | CO[C@H]1C[C@@H]2CC[C@@H](C)[C@@](O)(O2)C(=O)C(=O)N2CCCC[C@H]2C(=O)O[C@H]([C@H](C)C[C@@H]2CC[C@@H](OCCO)[C@H](OC)C2)CC(=O)[C@H](C)/C=C(\C)[C@@H](O)[C@@H](OC)C(=O)[C@H](C)C[C@H](C)/C=C/C=C/C=C/1C | inactive | 21.1 µM (active) | 29.8 µM (active) | inactive | 21.1 µM (active) | inactive | inactive | inactive | inactive | 
30 | COc1ccc(CC2c3cc(OC)c(OC)cc3CC[N+]2(C)CCC(=O)OCCCCCOC(=O)CC[N+]2(C)CCc3cc(OC)c(OC)cc3C2Cc2ccc(OC)c(OC)c2)cc1OC (stereo not drawn) | inactive | inactive | inactive | inactive | inactive | inactive | inactive | inactive | inactive | 
31 | CNC(=O)c1c(I)c(C(=O)NCC(=O)Nc2c(I)c(C(=O)O)c(I)c(C(=O)NCCO)c2I)c(I)c(N(C)C(C)=O)c1I | inactive | inactive | inactive | inactive | inactive | inactive | inactive | inactive | inactive | 
32 | CC1CS(=O)(=O)CCN1/N=C/c1ccc([N+](=O)[O-])o1 (stereo not drawn) | inactive | inactive | inactive | inactive | inactive | inactive | inactive | inactive | inactive | 
33 | CC[C@H](C)[C@@H]1NC(=O)[C@H](Cc2ccc(O)cc2)NC(=O)[C@@H](N)CSSC[C@@H](C(=O)N2CCC[C@H]2C(=O)N[C@@H](CC(C)C)C(=O)NCC(N)=O)NC(=O)[C@H](CC(N)=O)NC(=O)[C@H](CCC(N)=O)NC1=O | inactive | inactive | inactive | inactive | inactive | inactive | inactive | inactive | inactive | 

Source: PubChem BioAssay (Tox21)
